# Source: publication PMC7862700, “An all-to-all approach to the identification of sequence-specific readers for epigenetic DNA modifications on cytosine”
# Legend:
# Test in all cases: DAPPL (digital affinity profiling via proximity ligation, sequencing); 10 mM Tris-HCl pH 7.5, 50 mM NaCl, 1 mM DTT, 4% glycerol, room temperature, 30 min; GST-TFs on glutathione beads, 16-mer random dsDNA library, 0.1% formaldehyde crosslink after washing; high values mean tight binding
# [1] = target: T1, FLI1 (Homo sapiens, UniProt Q01543 1-452); details: protein: recombinant; tags: N-terminal GST; dsDNA, one strand shown
# T1 sequence: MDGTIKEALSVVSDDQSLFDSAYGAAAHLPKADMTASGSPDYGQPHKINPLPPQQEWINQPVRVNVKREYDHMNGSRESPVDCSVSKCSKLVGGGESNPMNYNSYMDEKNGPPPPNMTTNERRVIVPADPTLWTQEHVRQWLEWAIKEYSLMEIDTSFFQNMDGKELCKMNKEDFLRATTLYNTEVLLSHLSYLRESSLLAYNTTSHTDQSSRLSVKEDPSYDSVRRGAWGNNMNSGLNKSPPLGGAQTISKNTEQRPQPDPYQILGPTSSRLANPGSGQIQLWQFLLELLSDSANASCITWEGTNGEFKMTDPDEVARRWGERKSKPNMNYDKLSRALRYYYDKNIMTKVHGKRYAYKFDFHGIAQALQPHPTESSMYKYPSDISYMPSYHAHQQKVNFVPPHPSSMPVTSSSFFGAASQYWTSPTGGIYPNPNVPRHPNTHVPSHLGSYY
# In short: (§1)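 Sequencing on an Illumina NextSeq500 followed washing, crosslinking with 0.1% formaldehyde, proximity ligation (BsaI/T4 ligase, 1 h, 37 °C) and PCR amplification of pools that had been incubated for 30 min at room temperature with 200 nmole of a random double-stranded 16-mer DNA library in Tris/NaCl/DTT/glycerol buffer. Each pool held DNA-barcoded human transcription factors, expressed in yeast as GST fusions and captured on glutathione beads, plus a tag-only sample. Binding signal is a hexamer's read frequency for a factor divided by its frequency in the tag-only sample.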
# [2] = target: T2, ELK1 (Homo sapiens, UniProt P19419 1-428); details: protein: recombinant; tags: N-terminal GST; dsDNA, one strand shown
# T2 sequence: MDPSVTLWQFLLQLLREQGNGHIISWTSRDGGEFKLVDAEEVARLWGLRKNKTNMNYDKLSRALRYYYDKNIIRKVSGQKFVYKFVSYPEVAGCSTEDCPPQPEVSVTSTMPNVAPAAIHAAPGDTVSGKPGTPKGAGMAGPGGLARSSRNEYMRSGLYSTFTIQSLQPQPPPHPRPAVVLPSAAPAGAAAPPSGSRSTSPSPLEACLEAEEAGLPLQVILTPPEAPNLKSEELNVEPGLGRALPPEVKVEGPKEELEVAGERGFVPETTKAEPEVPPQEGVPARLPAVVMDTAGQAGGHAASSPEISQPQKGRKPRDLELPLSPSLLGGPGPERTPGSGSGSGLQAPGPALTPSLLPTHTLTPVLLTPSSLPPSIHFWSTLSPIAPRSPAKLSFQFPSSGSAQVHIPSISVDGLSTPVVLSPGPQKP
# In short: as §1
# [3] = target: T3, GABPA (Homo sapiens, UniProt Q06546 1-454); details: protein: recombinant; tags: N-terminal GST; dsDNA, one strand shown
# T3 sequence: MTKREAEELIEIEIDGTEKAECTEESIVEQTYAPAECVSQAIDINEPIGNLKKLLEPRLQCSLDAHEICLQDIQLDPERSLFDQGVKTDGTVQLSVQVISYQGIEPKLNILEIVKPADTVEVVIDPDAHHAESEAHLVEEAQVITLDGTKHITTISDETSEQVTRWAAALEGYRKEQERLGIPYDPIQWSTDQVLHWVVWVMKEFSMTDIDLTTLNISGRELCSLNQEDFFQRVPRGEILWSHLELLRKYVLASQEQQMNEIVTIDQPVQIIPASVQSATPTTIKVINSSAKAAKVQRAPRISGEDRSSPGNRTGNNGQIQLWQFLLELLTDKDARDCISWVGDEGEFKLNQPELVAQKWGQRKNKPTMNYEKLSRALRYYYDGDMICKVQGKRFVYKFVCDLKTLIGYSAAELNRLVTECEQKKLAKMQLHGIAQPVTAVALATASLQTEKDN
# In short: as §1
# [4] = target: T4, ERG (Homo sapiens, UniProt P11308 1-479); details: protein: recombinant; tags: N-terminal GST; dsDNA, one strand shown
# T4 sequence: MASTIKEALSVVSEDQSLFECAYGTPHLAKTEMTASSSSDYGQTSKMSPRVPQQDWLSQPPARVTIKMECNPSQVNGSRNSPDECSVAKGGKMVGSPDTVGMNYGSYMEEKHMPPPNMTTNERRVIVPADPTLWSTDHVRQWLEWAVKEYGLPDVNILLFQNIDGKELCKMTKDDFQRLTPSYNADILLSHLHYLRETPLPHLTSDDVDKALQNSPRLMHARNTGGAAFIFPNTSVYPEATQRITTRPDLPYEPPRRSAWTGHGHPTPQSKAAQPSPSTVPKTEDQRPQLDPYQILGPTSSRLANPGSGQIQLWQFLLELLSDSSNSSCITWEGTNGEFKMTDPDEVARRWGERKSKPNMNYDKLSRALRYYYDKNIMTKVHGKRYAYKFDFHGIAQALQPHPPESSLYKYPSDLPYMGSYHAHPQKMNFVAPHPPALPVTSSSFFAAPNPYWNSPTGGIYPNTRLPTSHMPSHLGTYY
# In short: as §1
# [5] = target: ELF1 (Homo sapiens, UniProt P32519 1-619); details: protein: recombinant; tags: N-terminal GST; dsDNA, one strand shown
# ELF1, sequence (P32519 whole entry): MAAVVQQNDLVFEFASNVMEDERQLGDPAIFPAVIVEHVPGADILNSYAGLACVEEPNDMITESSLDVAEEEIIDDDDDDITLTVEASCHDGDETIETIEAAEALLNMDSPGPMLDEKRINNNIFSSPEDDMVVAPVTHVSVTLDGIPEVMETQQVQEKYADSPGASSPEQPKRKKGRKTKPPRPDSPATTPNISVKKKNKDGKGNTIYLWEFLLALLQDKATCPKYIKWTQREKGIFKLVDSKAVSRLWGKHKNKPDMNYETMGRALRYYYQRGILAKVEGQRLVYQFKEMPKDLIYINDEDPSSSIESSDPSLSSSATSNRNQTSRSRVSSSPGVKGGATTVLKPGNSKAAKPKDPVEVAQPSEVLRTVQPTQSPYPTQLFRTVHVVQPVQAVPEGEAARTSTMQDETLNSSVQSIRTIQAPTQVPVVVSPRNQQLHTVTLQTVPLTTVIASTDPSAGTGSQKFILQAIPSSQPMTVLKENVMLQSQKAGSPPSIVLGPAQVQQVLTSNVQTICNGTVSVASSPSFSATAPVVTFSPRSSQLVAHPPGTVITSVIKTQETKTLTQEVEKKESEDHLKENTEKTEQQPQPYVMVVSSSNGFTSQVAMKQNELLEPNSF
# In short: as §1
# [6] = target: T5, EHF (Homo sapiens, UniProt Q9NZC4 1-300); details: protein: recombinant; tags: N-terminal GST; dsDNA, one strand shown
# T5 sequence: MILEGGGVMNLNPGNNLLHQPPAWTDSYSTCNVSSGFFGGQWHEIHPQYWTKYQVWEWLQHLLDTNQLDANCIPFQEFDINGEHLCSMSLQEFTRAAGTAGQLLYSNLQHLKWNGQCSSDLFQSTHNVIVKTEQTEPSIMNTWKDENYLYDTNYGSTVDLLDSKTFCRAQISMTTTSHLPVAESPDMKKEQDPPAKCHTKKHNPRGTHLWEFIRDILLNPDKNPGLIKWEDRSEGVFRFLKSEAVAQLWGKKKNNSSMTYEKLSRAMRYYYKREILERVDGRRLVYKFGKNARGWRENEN
# In short: as §1
# [7] = target: SPI1 (Homo sapiens, UniProt P17947 1-270); details: protein: recombinant; tags: N-terminal GST; dsDNA, one strand shown
# In short: as §1
# [8] = target: SPIB (Homo sapiens, UniProt Q01892 1-262); details: protein: recombinant; tags: N-terminal GST; dsDNA, one strand shown
# SPIB, sequence (Q01892 whole entry): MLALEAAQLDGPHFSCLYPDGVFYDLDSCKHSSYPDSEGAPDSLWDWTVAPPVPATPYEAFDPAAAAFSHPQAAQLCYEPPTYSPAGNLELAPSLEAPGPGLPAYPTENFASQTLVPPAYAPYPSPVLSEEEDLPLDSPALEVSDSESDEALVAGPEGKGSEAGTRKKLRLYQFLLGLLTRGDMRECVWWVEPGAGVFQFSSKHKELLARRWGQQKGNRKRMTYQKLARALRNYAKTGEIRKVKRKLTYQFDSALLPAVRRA
# In short: as §1
# [9] = target: T6, ELK3 (Homo sapiens, UniProt P41970 1-407); details: protein: recombinant; tags: N-terminal GST; dsDNA, one strand shown
# T6 sequence: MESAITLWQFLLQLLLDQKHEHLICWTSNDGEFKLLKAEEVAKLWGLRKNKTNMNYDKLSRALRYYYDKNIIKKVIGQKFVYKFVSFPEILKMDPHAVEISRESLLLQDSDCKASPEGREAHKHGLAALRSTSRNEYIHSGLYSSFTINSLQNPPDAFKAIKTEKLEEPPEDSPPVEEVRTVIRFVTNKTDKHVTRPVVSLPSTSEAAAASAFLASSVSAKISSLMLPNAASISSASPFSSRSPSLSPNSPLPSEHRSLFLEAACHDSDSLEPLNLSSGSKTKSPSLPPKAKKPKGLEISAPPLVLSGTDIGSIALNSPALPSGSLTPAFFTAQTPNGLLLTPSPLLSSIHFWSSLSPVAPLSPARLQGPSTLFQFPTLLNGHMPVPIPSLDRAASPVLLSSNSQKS
# In short: as §1
# [10] = target: T7, FEV (Homo sapiens, UniProt Q99581 1-238); details: protein: recombinant; tags: N-terminal GST; dsDNA, one strand shown
# T7 sequence: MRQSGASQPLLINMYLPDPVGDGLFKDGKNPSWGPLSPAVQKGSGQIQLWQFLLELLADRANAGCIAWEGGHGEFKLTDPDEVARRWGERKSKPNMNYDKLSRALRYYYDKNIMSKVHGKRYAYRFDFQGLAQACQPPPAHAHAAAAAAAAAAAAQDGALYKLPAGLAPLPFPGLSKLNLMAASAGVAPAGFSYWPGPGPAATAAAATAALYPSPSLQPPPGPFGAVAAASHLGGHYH
# In short: as §1
# [11] = target: ETV5 (Homo sapiens, UniProt P41161 1-510); details: protein: recombinant; tags: N-terminal GST; dsDNA, one strand shown
# ETV5, sequence (P41161 whole entry): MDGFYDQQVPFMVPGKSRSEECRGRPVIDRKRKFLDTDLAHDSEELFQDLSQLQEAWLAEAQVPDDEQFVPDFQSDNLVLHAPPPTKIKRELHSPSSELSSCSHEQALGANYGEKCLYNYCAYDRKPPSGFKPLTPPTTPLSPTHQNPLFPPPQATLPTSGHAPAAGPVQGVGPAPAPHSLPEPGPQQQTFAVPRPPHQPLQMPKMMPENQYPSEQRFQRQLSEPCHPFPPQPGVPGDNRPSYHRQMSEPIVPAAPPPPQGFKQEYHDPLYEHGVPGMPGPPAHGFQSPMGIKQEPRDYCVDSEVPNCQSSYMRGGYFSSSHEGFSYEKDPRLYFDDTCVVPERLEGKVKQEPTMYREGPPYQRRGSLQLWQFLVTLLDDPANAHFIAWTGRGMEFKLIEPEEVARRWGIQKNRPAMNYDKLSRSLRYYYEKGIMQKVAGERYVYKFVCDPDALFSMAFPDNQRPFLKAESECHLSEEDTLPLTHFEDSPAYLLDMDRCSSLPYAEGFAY
# In short: as §1
# [12] = target: HSF1 (Homo sapiens, UniProt Q00613 1-529); details: protein: recombinant; tags: N-terminal GST; chain copies: 3; dsDNA, one strand shown
# HSF1, sequence (Q00613 whole entry): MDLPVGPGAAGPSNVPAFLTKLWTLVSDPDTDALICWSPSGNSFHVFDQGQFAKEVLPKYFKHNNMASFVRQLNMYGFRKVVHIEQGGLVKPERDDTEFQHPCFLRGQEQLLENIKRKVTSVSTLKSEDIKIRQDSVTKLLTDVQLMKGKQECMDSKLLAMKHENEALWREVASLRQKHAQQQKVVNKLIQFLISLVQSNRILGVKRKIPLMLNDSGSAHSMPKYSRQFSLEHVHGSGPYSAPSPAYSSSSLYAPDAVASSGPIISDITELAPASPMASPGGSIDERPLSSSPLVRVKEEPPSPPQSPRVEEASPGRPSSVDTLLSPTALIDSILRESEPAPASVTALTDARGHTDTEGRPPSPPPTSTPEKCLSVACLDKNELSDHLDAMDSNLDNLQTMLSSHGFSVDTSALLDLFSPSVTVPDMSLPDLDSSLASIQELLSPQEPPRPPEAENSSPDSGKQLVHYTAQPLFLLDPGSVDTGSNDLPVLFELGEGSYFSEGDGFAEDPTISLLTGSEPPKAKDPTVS
# In short: as §1
# [13] = target: T8, SPIC (Homo sapiens, UniProt Q8N5J4 1-248); details: protein: recombinant; tags: N-terminal GST; dsDNA, one strand shown
# T8 sequence: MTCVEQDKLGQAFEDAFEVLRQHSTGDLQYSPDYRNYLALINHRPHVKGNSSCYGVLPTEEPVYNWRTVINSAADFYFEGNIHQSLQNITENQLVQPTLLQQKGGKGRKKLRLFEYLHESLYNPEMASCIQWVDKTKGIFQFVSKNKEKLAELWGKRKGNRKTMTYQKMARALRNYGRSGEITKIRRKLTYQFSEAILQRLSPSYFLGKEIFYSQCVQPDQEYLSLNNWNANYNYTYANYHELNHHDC
# In short: as §1
# [14] = target: ELF4 (Homo sapiens, UniProt Q99607 1-663); details: protein: recombinant; tags: N-terminal GST; dsDNA, one strand shown
# ELF4, sequence (Q99607 whole entry): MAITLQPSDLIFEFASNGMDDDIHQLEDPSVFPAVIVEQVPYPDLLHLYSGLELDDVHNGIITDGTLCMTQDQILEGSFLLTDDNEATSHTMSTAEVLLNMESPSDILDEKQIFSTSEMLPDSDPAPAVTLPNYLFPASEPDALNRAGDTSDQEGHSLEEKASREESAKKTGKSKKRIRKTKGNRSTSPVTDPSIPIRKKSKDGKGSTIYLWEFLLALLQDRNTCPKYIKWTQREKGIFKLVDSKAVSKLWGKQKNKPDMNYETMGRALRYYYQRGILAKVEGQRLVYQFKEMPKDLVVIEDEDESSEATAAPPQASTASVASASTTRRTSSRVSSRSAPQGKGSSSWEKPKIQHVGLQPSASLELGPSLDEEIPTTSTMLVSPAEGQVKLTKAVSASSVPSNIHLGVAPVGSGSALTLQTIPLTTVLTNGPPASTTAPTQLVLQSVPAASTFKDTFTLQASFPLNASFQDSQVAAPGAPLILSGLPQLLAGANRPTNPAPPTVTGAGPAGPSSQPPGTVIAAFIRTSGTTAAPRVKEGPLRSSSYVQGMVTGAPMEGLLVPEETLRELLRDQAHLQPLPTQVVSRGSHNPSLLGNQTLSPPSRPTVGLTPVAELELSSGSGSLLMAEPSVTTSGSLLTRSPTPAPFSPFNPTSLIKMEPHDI
# In short: as §1
# [15] = target: T9, ELK4 (Homo sapiens, UniProt P28324-2 1-405); details: protein: recombinant; tags: N-terminal GST; dsDNA, one strand shown
# T9 sequence: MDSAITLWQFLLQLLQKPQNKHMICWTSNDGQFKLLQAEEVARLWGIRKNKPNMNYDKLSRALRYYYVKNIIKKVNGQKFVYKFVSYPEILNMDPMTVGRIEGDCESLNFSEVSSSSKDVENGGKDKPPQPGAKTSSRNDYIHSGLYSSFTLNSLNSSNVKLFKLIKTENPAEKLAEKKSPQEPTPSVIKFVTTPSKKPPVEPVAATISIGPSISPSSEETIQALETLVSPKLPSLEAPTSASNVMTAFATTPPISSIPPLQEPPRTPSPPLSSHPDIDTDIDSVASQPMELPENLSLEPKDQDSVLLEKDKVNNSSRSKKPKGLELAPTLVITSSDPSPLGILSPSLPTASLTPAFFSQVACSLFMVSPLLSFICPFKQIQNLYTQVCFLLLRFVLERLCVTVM
# In short: as §1
# [16] = target: T10, ETV2 (Homo sapiens, UniProt O00321 1-342); details: protein: recombinant; tags: N-terminal GST; dsDNA, one strand shown
# T10 sequence: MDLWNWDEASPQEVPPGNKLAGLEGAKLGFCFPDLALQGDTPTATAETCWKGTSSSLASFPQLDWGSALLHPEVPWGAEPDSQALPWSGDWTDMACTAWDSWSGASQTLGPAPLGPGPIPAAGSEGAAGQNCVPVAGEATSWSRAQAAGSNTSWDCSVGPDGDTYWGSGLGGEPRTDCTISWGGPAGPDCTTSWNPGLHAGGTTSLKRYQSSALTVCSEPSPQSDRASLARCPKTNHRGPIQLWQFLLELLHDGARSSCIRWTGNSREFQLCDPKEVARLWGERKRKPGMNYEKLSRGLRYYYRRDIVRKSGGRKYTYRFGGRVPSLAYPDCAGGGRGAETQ
# In short: as §1
# [17] = target: T11, ELF3 (Homo sapiens, UniProt P78545 1-371); details: protein: recombinant; tags: N-terminal GST; dsDNA, one strand shown
# T11 sequence: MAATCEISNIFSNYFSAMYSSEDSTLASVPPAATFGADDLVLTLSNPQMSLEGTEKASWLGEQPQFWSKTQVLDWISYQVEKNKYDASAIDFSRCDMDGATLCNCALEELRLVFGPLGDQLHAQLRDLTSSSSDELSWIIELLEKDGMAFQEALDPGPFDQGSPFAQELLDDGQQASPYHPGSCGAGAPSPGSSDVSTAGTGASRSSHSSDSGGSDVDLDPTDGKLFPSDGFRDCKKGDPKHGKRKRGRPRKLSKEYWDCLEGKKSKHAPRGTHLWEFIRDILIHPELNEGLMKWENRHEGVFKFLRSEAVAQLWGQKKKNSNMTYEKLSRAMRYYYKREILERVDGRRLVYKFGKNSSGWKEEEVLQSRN
# In short: as §1
# [18] = target: CRX (Homo sapiens, UniProt O43186 1-299); details: protein: recombinant; tags: N-terminal GST; dsDNA, one strand shown
# CRX, sequence (O43186 whole entry): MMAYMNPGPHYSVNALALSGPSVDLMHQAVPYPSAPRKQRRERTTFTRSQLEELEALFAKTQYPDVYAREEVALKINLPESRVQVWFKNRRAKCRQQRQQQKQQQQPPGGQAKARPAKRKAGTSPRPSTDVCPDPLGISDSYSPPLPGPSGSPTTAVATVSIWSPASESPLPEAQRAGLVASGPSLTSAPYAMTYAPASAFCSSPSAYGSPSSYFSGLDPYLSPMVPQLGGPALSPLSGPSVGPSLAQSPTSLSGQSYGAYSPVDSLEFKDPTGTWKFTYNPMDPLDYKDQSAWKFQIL
# In short: as §1
# [19] = target: ETV1 (Homo sapiens, UniProt P50549 1-477); details: protein: recombinant; tags: N-terminal GST; dsDNA, one strand shown
# ETV1, sequence (P50549 whole entry): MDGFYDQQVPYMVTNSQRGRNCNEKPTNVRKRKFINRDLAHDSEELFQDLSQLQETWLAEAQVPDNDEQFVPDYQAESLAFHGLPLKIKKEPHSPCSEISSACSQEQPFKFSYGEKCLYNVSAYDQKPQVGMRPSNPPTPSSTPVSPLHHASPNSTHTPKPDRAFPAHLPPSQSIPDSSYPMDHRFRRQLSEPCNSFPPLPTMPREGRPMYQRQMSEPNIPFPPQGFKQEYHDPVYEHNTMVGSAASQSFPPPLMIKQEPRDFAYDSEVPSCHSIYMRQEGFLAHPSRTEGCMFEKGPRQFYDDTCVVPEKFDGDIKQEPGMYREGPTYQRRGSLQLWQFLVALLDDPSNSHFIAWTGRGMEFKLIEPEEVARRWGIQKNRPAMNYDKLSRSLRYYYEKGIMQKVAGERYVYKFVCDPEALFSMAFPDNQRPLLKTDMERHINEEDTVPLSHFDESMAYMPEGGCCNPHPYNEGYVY
# In short: as §1
sequence,measurement,setting,value
ATCCTA,binding signal,[1],"1.54 fold enrichment (6-mer frequency, TF over GST control)"
same,binding signal,[2],"1.34 fold enrichment (6-mer frequency, TF over GST control)"
same,binding signal,[3],"1.37 fold enrichment (6-mer frequency, TF over GST control)"
same,binding signal,[4],"1.4 fold enrichment (6-mer frequency, TF over GST control)"
same,binding signal,[5],"1.37 fold enrichment (6-mer frequency, TF over GST control)"
same,binding signal,[6],"1.3 fold enrichment (6-mer frequency, TF over GST control)"
same,binding signal,[7],"1.27 fold enrichment (6-mer frequency, TF over GST control)"
same,binding signal,[8],"1.48 fold enrichment (6-mer frequency, TF over GST control)"
same,binding signal,[9],"1.43 fold enrichment (6-mer frequency, TF over GST control)"
same,binding signal,[10],"1.32 fold enrichment (6-mer frequency, TF over GST control)"
same,binding signal,[11],"1.37 fold enrichment (6-mer frequency, TF over GST control)"
same,binding signal,[12],"1.61 fold enrichment (6-mer frequency, TF over GST control)"
same,binding signal,[13],"1.44 fold enrichment (6-mer frequency, TF over GST control)"
same,binding signal,[14],"1.32 fold enrichment (6-mer frequency, TF over GST control)"
same,binding signal,[15],"1.26 fold enrichment (6-mer frequency, TF over GST control)"
same,binding signal,[16],"1.41 fold enrichment (6-mer frequency, TF over GST control)"
same,binding signal,[17],"1.24 fold enrichment (6-mer frequency, TF over GST control)"
same,binding signal,[18],"2.19 fold enrichment (6-mer frequency, TF over GST control)"
same,binding signal,[19],"1.32 fold enrichment (6-mer frequency, TF over GST control)"
